In PubChem BioAssay (Tox21):
The source made the active and inactive calls. The call rests on the fitted dose curve; in most records, active means well fitted inhibition curve with a large enough effect in the repeat runs (not every such curve was filed as active); inconclusive means weak or mixed curves; inactive means flat fitted curve, though single readings scatter.

The compounds below were run against Thyrotropin-releasing hormone receptor (Homo sapiens) (UniProt P34981) (assay: qHTS assay to identify small molecule antagonists of the thyrotropin-releasing hormone receptor (TRHR) signaling pathway (AID 1346877)). Conditions: TRHR-HEK293, TRH-induced calcium fluorescence, antagonist mode; series mostly up to 51.3 µM.
Thyrotropin-releasing hormone receptor (Homo sapiens), sequence (P34981 whole entry, looked up): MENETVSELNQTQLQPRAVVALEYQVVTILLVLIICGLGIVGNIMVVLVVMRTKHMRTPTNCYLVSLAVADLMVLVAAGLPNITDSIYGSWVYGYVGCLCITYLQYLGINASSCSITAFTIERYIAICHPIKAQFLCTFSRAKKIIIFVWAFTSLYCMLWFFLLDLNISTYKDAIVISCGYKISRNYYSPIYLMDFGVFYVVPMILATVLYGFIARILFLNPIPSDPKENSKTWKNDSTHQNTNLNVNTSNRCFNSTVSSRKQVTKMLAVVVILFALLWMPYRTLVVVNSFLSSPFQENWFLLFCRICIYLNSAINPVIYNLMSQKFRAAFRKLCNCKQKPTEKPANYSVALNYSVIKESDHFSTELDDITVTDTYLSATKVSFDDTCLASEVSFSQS
Outline: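 Overnight-plated (18 h, 37 °C) HEK293 cells expressing TRHR were dye-loaded 2 h, treated with compound, then stimulated with TRH at 1 nM final. Fluorescence intensity was captured every second for 3 min.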
For O=C(O)CCCc1ccc(N(CCCl)CCCl)cc1, the outcome was “inactive”. Nc1nc(N)nc(NC2CC2)n1 was tested, and the outcome was “inactive”. For Sc1ccccc1, the outcome was “inactive”. With CC(C)c1cccc(C(C)C)c1O the outcome was “inactive”. In the case of COC(C)(C)CCCC(C)C/C=C/C(C)=C/C(=O)OC(C)C (stereo not given), the outcome is reported as “inactive”. O=P1(NCCCl)OCCCN1CCCl (stereo not given) was tested, and the outcome was “inactive”. In the case of CNC(=O)Oc1cccc2ccccc12, the outcome is reported as “inactive”. For Nc1cc(Cl)cc(Cl)c1, the outcome was “inactive”. In the case of Cc1cc(O)ccc1Cl, the outcome is reported as “inactive”. For CCOC(=O)CC(SP(=O)(OC)OC)C(=O)OCC (stereo not given), the outcome was “inactive”. For CC(=O)/C=C/c1ccccc1, the outcome was “inactive”. Cl[C@H]1OCCO[C@@H]1Cl was tested, and the outcome was “inactive”. In the case of Oc1ccc(Cl)cc1, the outcome is reported as “inactive”. COP(=S)(OC)SCN1C(=O)c2ccccc2C1=O was tested, and the outcome was “inactive”. For OCc1ccco1, the outcome was “inactive”. With CCOP(=S)(OCC)Oc1ccc([N+](=O)[O-])cc1 the outcome was “inactive”. In the case of CCOP(=S)(OCC)Oc1cc(C)nc(C(C)C)n1, the outcome is reported as “inactive”. With c1ccc2c(c1)CCCC2 the outcome was “inactive”. CSc1nnc(C(C)(C)C)c(=O)n1N was tested, and the outcome was “inactive”. For N#Cc1cccc(C#N)c1, the outcome was “inactive”.
